# Assay outcomes (PubChem BioAssay)
# Rows were chosen to be rich in hits. Some 3.8% of all compounds tested hit in one or more screens of this group.
# A549 viability: Nrf2 qHTS screen for inhibitors: counterscreen for cytotoxicity; A549 ARE-Fluc cells, CellTiter-Fluor viability, 18-24 h; Potency, µM (series often up to 46 µM), inactives show at the highest dose activity change, negative = cytotoxicity, usual class: inhibitors; 0.16% of 390,000 active; also: % is scaled to controls: 0 for no effect and ±100 for the full control effect
#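 A549 ARE_Fluc cells in 5% FBS OPTI-MEM were exposed to compounds in concentration-response for 18-24 h at 37 deg C. Viability was read by CellTiter-Fluor fluorescence (Ex 405/Em 525) after 30 min, before the luciferase read.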
# Nrf2 ARE act: qHTS of Nrf2 Activators; AREc32 ARE-luciferase reporter (MCF7-derived line), luminescence, 24 h; Potency, µM (highest dose often 46.1 µM), for inactives: at the top dose activation, most hits filed as activators; 0.31% of 410,000 active; AID 624171, 2012; also: % of control where 0% means no effect; nearly all actives have a fitted effect of over 65% in size
#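 Luminescent ARE reporter assay in AREc32_Fluc cells: overnight plating at 37 deg C, 24 hr compound incubation, Steady-Glo added, 30 min RT before reading.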
# Nrf2 inh: Nrf2 qHTS screen for inhibitors | A549 ARE-Fluc reporter, luciferase luminescence, 18-24 h | Potency, µM (doses to about 46 µM), for the others: top-dose activity change, negative = inhibition, actives largely listed as inhibitors | 2.1% of 360,000 active; also: % is scaled to controls: 0 for no effect and ±100 for the full control effect; nearly all actives have a fitted effect of over 60% in size
#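 Nrf2 function is reported as luminescence of an ARE-controlled luciferase in A549 cells. Compounds were tested at several concentrations, and a CellTiter-Fluor read on the same wells flagged cytotoxicity.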
# mIDH1 inhibitor: qHTS for Inhibitors of mutant isocitrate dehydrogenase 1 (IDH1): qHTS. AID 602179, 2012. 0.093% of 390,000 active. IDH1-R132H enzyme, NADPH consumption, diaphorase/resazurin fluorescence. Isocitrate dehydrogenase [NADP] cytoplasmic (Homo sapiens), O75874. Potency, µM (doses to about 76.6 µM), without a hit: top-dose activity change, negative = inhibition, most hits filed as inhibitors; also: % is scaled to controls: 0 for no effect and ±100 for the full control effect; nearly all actives have a fitted effect of over 65% in size
# Target sequence (O75874 whole entry R132H, stated change not applied): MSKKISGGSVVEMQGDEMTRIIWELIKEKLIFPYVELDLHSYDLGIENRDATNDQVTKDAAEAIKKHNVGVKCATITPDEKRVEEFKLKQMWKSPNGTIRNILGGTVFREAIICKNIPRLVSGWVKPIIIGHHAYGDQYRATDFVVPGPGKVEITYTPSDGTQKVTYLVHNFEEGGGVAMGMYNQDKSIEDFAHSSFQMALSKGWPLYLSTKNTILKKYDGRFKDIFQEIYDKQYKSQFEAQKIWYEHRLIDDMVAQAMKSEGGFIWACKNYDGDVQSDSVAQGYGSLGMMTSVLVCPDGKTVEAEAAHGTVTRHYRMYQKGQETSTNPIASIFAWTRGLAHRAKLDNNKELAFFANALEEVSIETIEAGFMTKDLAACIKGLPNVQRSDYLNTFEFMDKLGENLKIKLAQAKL
#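 IDH1-R132H (0.5 ug/mL dispensed) in pH 7.5 Tris buffer was preincubated 30 min with compound, then given a substrate mix of 0.016 mM NADPH and 2 mM alpha-KG for 80 min at room temperature; remaining NADPH was read by diaphorase/resazurin fluorescence.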
# ELG1 repair inh: qHTS screen for small molecules that inhibit ELG1-dependent DNA repair in human embryonic kidney (HEK293T) cells expressing luciferase-tagged ELG1; HEK293T ELG1-luciferase reporter, luminescence, 16 h; DNA damage induced by 5-fluorouridine; Potency, µM (doses to about 46.1 µM), for the others: top-dose activity change, negative = inhibition, actives largely listed as inhibitors; 2.3% of 330,000 active; AID 504467, 2011; also: % is scaled to controls: 0 for no effect and ±100 for the full control effect; nearly all actives have a fitted effect of over 55% in size
#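 DMSO vehicle served as the neutral condition. Each well held 2,000 cells given 5-fluorouridine plus compound; after 16 hr at 37 °C/5% CO2, ONE-Glo was added and luciferase measured 30 min later.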
# ELG1 FLuc counter: qHTS screen for small molecules that inhibit ELG1-dependent DNA repair: Hit Confirmation in Cell-Based Luciferin Assay; shares compounds with ELG1 repair inh; cell-free firefly luciferase luminescence counter-screen, ViewLux; Potency, µM (top dose mostly 46.1 µM), inactives show top-dose activity change, negative = inhibition, hits mostly inhibitors; 3% of 350 active; AID 624247, 2012; also: % is scaled to controls: 0 for no effect and ±100 for the full control effect
# ELG1 Luc conf: HTS assay for small molecules that inhibit ELG1-dependent DNA repair in human embryonic kidney (HEK293T) cells expressing luciferase-tagged ELG1: Hit Confirmation; HEK293T ELG1-luciferase levels, luminescence; cells co-treated with 5-fluorouridine; 68% of 670 active; AID 624248, 2012; shares compounds with ELG1 repair inh; Potency, µM (top dose mostly 46.1 µM), inactives show at the highest dose activity change, negative = inhibition, actives largely listed as inhibitors; also: % is scaled to controls: 0 for no effect and ±100 for the full control effect; nearly all actives have a fitted effect of over 55% in size
# ELG1-Luc MMS: MMS-stimulated human ELG1 repair inhibition, confirmed. Potency, µM (series often up to 46.1 µM), inactives show top-dose activity change, negative = inhibition, most hits filed as inhibitors. 53% of 670 active. HEK293T luciferase-tagged ELG1 level, MMS stimulated. shares compounds with ELG1 repair inh; also: % is scaled to controls: 0 for no effect and ±100 for the full control effect; nearly all actives have a fitted effect of over 60% in size
# ELG1 5FU viab: qHTS screen for small molecules that inhibit ELG1-dependent DNA repair: Hit Confirmation with 5FU Viability; Potency, µM (highest dose often 46.1 µM), for inactives: top-dose activity change, negative = viability loss, usual class: cytotoxic; cell viability with 5-FU, ELG1-dependent repair; AID 624250, 2012; shares compounds with ELG1 repair inh; 670 tested, under 10 active;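 also: ELG1-luc HEK293T cells cotreated with 5-fluorouridine at 10 µM final; viability measured 16 h after compound addition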
# ELG1 MMS cell: qHTS screen for small molecules that inhibit ELG1-dependent DNA repair: Hit Confirmation with MMS Viability. AID 624251, 2012. shares compounds with ELG1 repair inh. 33% of 670 active. Potency, µM (series often up to 46.1 µM), inactives show top-dose activity change, negative = viability loss, actives largely listed as cytotoxic. Cell viability with MMS, ELG1-dependent DNA repair;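 also: ELG1-luc HEK293T cells co-treated with 10 µM MMS; viability read 16 h after compound addition; % is scaled to controls: 0 for no effect and ±100 for the full control effect; nearly all actives have a fitted effect of over 60% in size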
# ELG1 unstim viab: qHTS screen for small molecules that inhibit ELG1-dependent DNA repair: Hit Confirmation with Unstimulated Viability Assay | shares compounds with ELG1 repair inh | cell viability counter-screen, unstimulated, luminescence | Potency, µM (highest dose often 45.9 µM), without a hit: at the top dose activity change, negative = loss of viability, hits mostly cytotoxic | 8% of 900 active;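 also: compound exposure lasted 16 hours before reading; % is scaled to controls: 0 for no effect and ±100 for the full control effect; nearly all actives have a fitted effect of over 55% in size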
# FLuc enzyme: qHTS screen for small molecules that inhibit ELG1-dependent DNA repair: Hit Confirmation in Biochemical Luciferin Assay | purified firefly luciferase, luminescence counter-screen | Potency, µM (top dose mostly 57.5 µM), inactives show at the top dose activity, negative = inhibition, usual class: inhibitors | shares compounds with ELG1 repair inh | 10% of 350 active; also: % is scaled to controls: 0 for no effect and ±100 for the full control effect
# * = called active by the depositor; u = inconclusive; x = not tested or not shown. Calls follow the shape of the dose curve; as a rule, active = well fitted curve in the direction sought with a large enough effect; inconclusive = small, poorly fitted or top-dose-only effect, or another doubt; inactive = no such curve, though single readings can be large; an effect the other way counts as inactive or inconclusive. Potency is read from the fitted curve at half-maximal effect.
SMILES,A549 viability,Nrf2 ARE act,Nrf2 inh,mIDH1 inhibitor,ELG1 repair inh,ELG1 Luc conf,ELG1-Luc MMS,ELG1 5FU viab,ELG1 MMS cell,ELG1 unstim viab,others
Cc1ccc2oc(NC(=O)N3CCOCC3)cc(=O)c2c1,-3%,0%,-15%,-4%,3.5µM*,19%,15%,-3%,-6%,-13%,
COc1ccc(NS(=O)(=O)c2cccc(C(=O)NCc3ccccc3CN3CCOCC3)c2)cc1,u,-1%,u,10%,x,x,x,x,x,x,
CCCOC(=O)c1ccc(OCC(O)Cn2c(C)nc3ccccc32)cc1 (stereo not drawn),-1%,0%,13%,7%,1.5µM*,u,1.8µM*,-4%,2µM*,u,
COc1cccc(NC(=O)CSc2nnc(-c3ccc(C)cc3)o2)c1,-1%,-1%,0%,1%,u,x,x,x,x,1%,
Cc1cc(C)cc(NC(=O)CCc2nc3sc4c(c3c(=O)[nH]2)CCCC4)c1,u,0%,u,6%,-11%,x,x,x,x,u,ELG1 FLuc counter=8%;FLuc enzyme=-4%
CCOc1cc(-c2noc(N)c2C#N)cc(OCC)c1OCC,-4%,u,-9%,-6%,-6%,x,x,x,x,x,
O=C(COc1ccc(C(=O)c2ccccc2)cc1)Nc1cccnc1,u,0%,23µM*,0%,1µM*,u,1µM*,-2%,1µM*,u,
[N-]=[N+]=Nc1nc2c(N)ncnc2n1C1OC(CO)C(O)C1O (stereo not drawn),x,x,x,x,x,3.5µM*,4µM*,u,u,7.9µM*,
Cc1cc(C(=O)COC(=O)c2ccc(F)cc2)c(C)n1C,-7%,-1%,33%,5%,u,x,x,x,x,u,
O=C1CCC[C@@H]2Cc3nc4cc5c(cc4cc3[C@@H]3CCN1[C@H]23)OCO5,2%,5%,1%,7%,x,x,x,x,x,u,
O=C(Nc1ccc(N2CCN(Cc3ccccc3F)CC2)cc1)c1ccc([N+](=O)[O-])o1,16µM*,u,23µM*,6%,2.6µM*,4µM*,4.4µM*,7%,6.3µM*,-18%,
Cc1ccccc1Cn1nnc2c1C(=O)c1ccccc1C2=O,-3%,1%,u,1%,x,x,x,x,x,x,
O=C(Nc1ccc2c(c1)N(C1CCCC1)C(=O)c1ccccc1S2)c1cccc(F)c1,-18%,1%,x,12%,x,x,x,x,x,x,
COc1ccc(CCN2C(=O)CSC2=Nc2ccc(C(C)C)cc2)cc1OC,-21%,3%,16µM*,18%,4.1µM*,25µM*,2.5µM*,u,2µM*,16µM*,
CCN(C(=O)CSc1n[nH]c(N)n1)C1CCCCC1,14%,0%,-2%,11%,-5%,x,x,x,x,x,
Clc1nssc1=Nc1ccccc1,-10%,3%,5%,-3%,u,x,x,x,x,x,
O=C(c1ccc2nc(N3CCOCC3)sc2c1)N1CCCC1,-2%,0%,-14%,15%,u,x,x,x,x,x,
CC(=O)NC(CC(=O)Nc1ccc(S(=O)(=O)Nc2nccs2)cc1)c1ccccc1 (stereo not drawn),4%,-1%,8%,7%,0.52µM*,u,-6%,5%,11%,5%,ELG1 FLuc counter=6%;FLuc enzyme=2%
COc1ccc(C(=O)N(Cc2ccc(C(C)C)cc2)C2CCS(=O)(=O)C2)cc1 (stereo not drawn),-18%,5%,u,9%,x,x,x,x,x,x,
COc1ccc(/C=C/c2onc(C)c2S(=O)(=O)N2CCC(C(=O)N3CCCCCC3)CC2)cc1,-1%,2%,u,-5%,2.6µM*,3.1µM*,16µM*,u,-12%,-16%,
CNC(=O)c1cc(-c2cccs2)on1,x,x,x,x,x,x,x,x,x,-6%,
COc1ccc(-c2cc(C(F)(F)F)n3nc(C(=O)Nc4cc(C)on4)cc3n2)cc1OC,-2%,0%,x,5%,3.7µM*,u,-4%,u,u,3%,
Cc1cccc(OC(=O)CSc2nnc(-c3ccc4c(c3)OCO4)o2)c1C,8%,-2%,18%,1%,x,x,x,x,x,x,
COc1ccc(Cl)cc1NC(=O)c1cc(S(=O)(=O)N2CCCC2)cn1C,-1%,0%,u,0%,u,x,x,x,x,x,
CC(C)(C)c1ccc(-c2nc(S(=O)(=O)c3ccccc3)c(N3CCOCC3)o2)cc1,-16%,5%,11%,x,x,x,x,x,x,x,
